# Experimental data taken from the supplement of paper PMC3545927.
# The list shows a part of the results. No count for the full screen is at hand.
# Target: furin, P09958
# Test: furin cleavage Z-score vs untreated control; higher = more cleavage, active = 3.5 or more, inactive = 1 or less, 8 variable residues between constant flanks
# Procedure, shortened: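 Magnetic beads held 8-mer peptides by the N-terminus, each fused to a cDNA oligonucleotide, and purified furin was added for 7.5, 15 or 30 min. Released DNA was sequenced after PCR adapter tagging. The cleavage Z-score is the log count relative to furin-free reactions, lowess-adjusted and divided by median absolute deviation.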
# 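Note: purified furin at 1:10 enzyme:substrate in 50 mM HEPES pH 7.5.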
# Sequence of furin, P09958 (P09958 whole entry): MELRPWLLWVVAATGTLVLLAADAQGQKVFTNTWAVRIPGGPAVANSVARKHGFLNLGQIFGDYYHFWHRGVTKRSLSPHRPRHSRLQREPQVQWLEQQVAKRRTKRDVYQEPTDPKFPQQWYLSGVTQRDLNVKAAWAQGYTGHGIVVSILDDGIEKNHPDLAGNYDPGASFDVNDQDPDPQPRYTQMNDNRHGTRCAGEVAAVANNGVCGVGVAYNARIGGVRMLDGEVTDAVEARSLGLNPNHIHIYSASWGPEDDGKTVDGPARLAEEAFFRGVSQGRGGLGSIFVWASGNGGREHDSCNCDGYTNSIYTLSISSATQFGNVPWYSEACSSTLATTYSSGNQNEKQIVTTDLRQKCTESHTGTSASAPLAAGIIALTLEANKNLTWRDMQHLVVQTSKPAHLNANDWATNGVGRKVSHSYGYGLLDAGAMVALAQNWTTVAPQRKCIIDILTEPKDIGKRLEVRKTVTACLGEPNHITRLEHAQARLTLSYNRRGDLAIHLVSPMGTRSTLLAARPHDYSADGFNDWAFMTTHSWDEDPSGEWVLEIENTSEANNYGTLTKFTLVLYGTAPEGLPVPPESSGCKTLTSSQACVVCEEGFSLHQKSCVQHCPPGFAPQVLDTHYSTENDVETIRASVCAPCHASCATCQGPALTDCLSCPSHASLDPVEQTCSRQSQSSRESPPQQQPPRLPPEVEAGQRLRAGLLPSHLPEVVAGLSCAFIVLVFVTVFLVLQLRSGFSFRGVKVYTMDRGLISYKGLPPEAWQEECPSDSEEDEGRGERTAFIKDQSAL
Sequence,furin cleavage Z-score (7.5 min),furin cleavage Z-score (15 min),furin cleavage Z-score (30 min)
CASVCCSMSYAGNASASA [HC1997],-0.28 (inactive),-0.316 (inactive),-0.657 (inactive)
CAAREVPCHRAGNASASA [HC2423],0.147 (inactive),1.34,1.67
CAPGAKQNVQAGNASASA [HC363],-0.22 (inactive),-0.957 (inactive),-0.643 (inactive)
CASCGGVVLVAGNASASA [HC569],-1.44 (inactive),-0.138 (inactive),-1.42 (inactive)
CAQLLRRLHQAGNASASA [HC1138],-0.809 (inactive),0.744 (inactive),0.327 (inactive)
CAQLLRRRRAAGNASASA [FS-1475],5.21 (active),3.72 (active),3.69 (active)
CAHRSVRRRAAGNASASA [FS-798],4.59 (active),5.95 (active),5.68 (active)
CACLSRRRRAAGNASASA [FS-582],9.75 (active),10.1 (active),8.23 (active)
CASLLRERRAAGNASASA [FS-1613],-0.33 (inactive),1.11,0.57 (inactive)
CAFLSRRRRAAGNASASA [FS-326],8.63 (active),7.91 (active),6.71 (active)
CAEVVTSKWVAGNASASA [HC2214],-0.244 (inactive),-0.0853 (inactive),-0.758 (inactive)
CAWVAMTPTVAGNASASA [HC280],-0.409 (inactive),1.35,0.148 (inactive)
CATTPRSGSWAGNASASA [HC50],0.195 (inactive),-0.703 (inactive),-1.47 (inactive)
CAQASLLKVPAGNASASA [HC612],-0.764 (inactive),-0.112 (inactive),0.0537 (inactive)
CALLAPITAYAGNASASA [HC673],-3.12 (inactive),-1.42 (inactive),-1.58 (inactive)
CAGYFRIRRGAGNASASA [FS-931],7.65 (active),7.42 (active),7.31 (active)
CARVQRLRRGAGNASASA [FS-1076],6.03 (active),4.67 (active),4.95 (active)
CARSERSVILAGNASASA [FS-2237],-0.162 (inactive),0.495 (inactive),-1.51 (inactive)

Sequence,furin cleavage Z-score (7.5 min),furin cleavage Z-score (15 min),furin cleavage Z-score (30 min)
CARSERNRRGAGNASASA [FS-1406],12.7 (active),13.3 (active),9.9 (active)
CAEVARLRRGAGNASASA [FS-1122],0.497 (inactive),0.166 (inactive),1.11
CAHPQRKRRGAGNASASA [FS-538],8.91 (active),10.4 (active),7.34 (active)
CALQVLDSHYAGNASASA [HC1399],0.634 (inactive),0.79 (inactive),-1.28 (inactive)
CALTPPHSAKAGNASASA [HC1416],0.524 (inactive),0.481 (inactive),-0.0828 (inactive)
CASTPCSPHLAGNASASA [HC2539],2.23,-1.13 (inactive),0.314 (inactive)
CALKGSSGGPAGNASASA [HC741],-0.0654 (inactive),-1.8 (inactive),-2.14 (inactive)
CAAKLVALGIAGNASASA [HC863],0.999 (inactive),-2.69 (inactive),0.907 (inactive)
CAFPMRGRRGAGNASASA [FS-1454],-0.221 (inactive),-0.337 (inactive),0.17 (inactive)
CAIKSRFGRGAGNASASA [FS-541],4.29 (active),4.38 (active),4.05 (active)
CARRGRTGRGAGNASASA [HC904],-0.725 (inactive),-0.224 (inactive),-0.511 (inactive)
CAYLNRKRRGAGNASASA [FS-634],9.69 (active),11.9 (active),7.89 (active)
CAHLVPVLRGAGNASASA [FS-595],0.989 (inactive),-0.535 (inactive),-1.61 (inactive)
CAICSRAARGAGNASASA [FS-1534],-0.759 (inactive),0.0398 (inactive),-0.381 (inactive)
CAYLHRVGRGAGNASASA [FS-390],3.96 (active),5.69 (active),4.8 (active)
CAVFQRKRRGAGNASASA [FS-1578],12.4 (active),12.7 (active),9.42 (active)
CAFSSRWGRGAGNASASA [FS-1523],-2.35 (inactive),0.914 (inactive),-0.211 (inactive)
CAVFKRDAHGAGNASASA [FS-3215],-0.773 (inactive),-0.315 (inactive),1.52
